# PubChem BioAssay AID1845224 (National Center for Advancing Translational Sciences (NCATS), 2023)
# Inconclusive results are not listed. A call without a number means that no potency is given here. The source made the active and inactive calls. Calls follow the shape of the dose curve; as a rule, active = well fitted curve in the direction sought with a large enough effect; inconclusive = small, poorly fitted or top-dose-only effect, or another doubt; inactive = no such curve, though single readings can be large or run the other way.
# Tested on: NanoLuc luciferase (engineered Oplophorus gracilirostris luciferase)
# Assay: Confirmatory Nanoluciferase (NLuc) qHTS assay for identification of artifact compounds.
# Conditions: secreted NLuc in S16 cell medium, luminescence, 5 min; series mostly up to 39 µM
# Excerpt: PI: Alexander Tropsha Ph.D. UNC Eshelman School of Pharmacy University of North Carolina, Chapel Hill, North Carolina Hits from high-throughput screening (HTS) of chemical libraries are often false positives due to their interference with the assay detection technology. In response to this problem, we generated the largest publicly available library of chemical liabilities and developed a free webtool to predict HTS artifacts, both of which are described herein. More specifically, we generated, curated, and integrated HTS datasets for thiol reactivity, redox activity, and luciferase (firefly and nano) activity. Using these curated datasets, we developed and validated several Quantitative Structure-Interference Relationship (QSIR) models to predict nuisance behavior. […] These models were employed for virtual profiling of the National Center for Advancing Translational Science's (NCATS) in-house library, and 256 compounds for each assay were selected for the experimental validation of nuisance behavior. The BA for these external predictions ranged from 58 to 78% for compounds within the applicability domains of the models. […] The models developed in this study, along with aggregation models previously developed by our group (SCAM Detective) were implemented in "Liability Predictor," an online tool which may be used as part of chemical library design or for triaging HTS hits. Both the models and the curated datasets are publicly available at https://liability.mml.unc.edu/.
# PROTOCOL TABLE SEQUENCE No. (e.g., 1, 2, 3, etc.); PARAMETER (e.g., Cells, Incubation, Reagent, etc.); VALUE; DESCRIPTION. 1; Reagent; 2 uL; Nanoluciferase media. 2; Compounds and control; 16 nL; Kalypsis pin tool (Wako USA) equipped with a 1536-well pin head. 3; Incubation; 15 min. 4; Reagent; 2 uL; Luciferase enzyme. 5; Incubation; 5 min. 6; Detection; Luminescence, ViewLux microplate reader. NOTES (numbers refer to Sequence numbers above) 1. Medium was collected from the culture flasks of NLuc-expressing S16 cells (80% confluent) prior to cell plating, filtered through a 0.22um filter, and frozen at -20C prior to use. Media was diluted (1:55) and 2 uL was dispensed into all wells of a 1536-well assay plate (solid-bottom white plate; Greiner Bio One, Monroe, NC). 2. A Wako Pin-tool (Wako Automation, Richmond, VA) was used to transfer 16 nL of compounds (consisting of 7-plates in qHTS format, final concentration range 18.3 nM to 114 uM) or control Cilnidipine (final concentration range 623 nM to 80 uM). 3. 15 min. incubation at room temperature protected from light. 4. 2 uL of NLuc substrate (1:100 in Nano-Glo luciferase buffer; Nano-Glo luminescence assay, Promega, Madison, WI) was dispensed for a final assay volume of 4 uL. 5. Plates were centrifuged (121xg, 15 seconds) and incubated for 5 minutes. 6. Samples were read for luminescence on a ViewLux CCD imager (PerkinElmer). Data were normalized to no-enzyme (0% activity) and no-inhibitor (DMSO; 100%) controls and the resulting percent inhibition data were fitted to a 4-parameter Hill equation using NCATS in-house software.
# Potency is read from the fitted curve at half-maximal effect.
row,Compound,Potency
1,CCOc1ccccc1NC(=O)Cn1c(=O)n(CCCC(=O)NCc2ccc(C)cc2)c(=O)c2ccccc21,inactive
2,Cc1cccc(-c2noc(-c3ccc(NCc4ccco4)c([N+](=O)[O-])c3)n2)c1,inactive
3,CC1CCN(c2ccc(-c3nc(C(C)C)no3)cc2[N+](=O)[O-])CC1,inactive
4,O=c1oc2ccc(F)cc2cc1-c1nc(-c2cccs2)no1,inactive
5,CCc1ccc2oc(C(=O)Nc3cc(Cl)ccc3OC)cc(=O)c2c1,inactive
6,COc1ccc(C(=O)Nc2ccc(-c3nc4ncccc4o3)cc2)cc1,inactive
7,O=C(NCCC1=CCCCC1)c1ccc2c(c1)N(Cc1cccc(Cl)c1)C(=O)c1ccccc1S2=O (stereo not given),inactive
8,C[C@@H]1O[C@@H](O[C@@H]2[C@@H](O)[C@H](OCCc3ccc(O)c(O)c3)O[C@H](CO[C@@H]3O[C@H](CO)[C@@H](O)[C@H](O)[C@H]3O)[C@H]2OC(=O)/C=C/c2ccc(O)c(O)c2)[C@H](O)[C@H](O)[C@H]1O,inactive
9,OC[C@H]1O[C@@H](O[C@@H]2OC=C[C@H]3[C@H](O)[C@@H]4O[C@]4(CO)[C@@H]23)[C@H](O)[C@@H](O)[C@@H]1O,inactive
10,CCOC(=O)c1c(C)[nH]c(CCC(=O)NCCCN2CCN(c3ccc(F)cc3)CC2)c1C,inactive
11,O=S1(=O)N=C(Oc2ccc(-c3ccccc3)cc2)c2ccccc21,inactive
12,COc1ccc(-c2c3c(=O)n(C)c(=O)n(C)c3c3n2-c2ccccc2NC3c2ccccc2OC)cc1 (stereo not given),inactive
13,COc1ccccc1CNC(=O)c1nn(-c2ccc(C)cc2)c(=O)c2c1c1ccccc1n2C,inactive
14,Oc1ccc(-c2csc(-c3ccc(F)cc3)n2)c(O)c1,inactive
15,CCCS(=O)(=O)N1CC(=O)N(c2cc(C)cc(C)c2)C(C)(C(=O)NC2CCCCCC2)C1 (stereo not given),inactive
16,COc1ccc(OC(=O)c2nc(SCc3ccccc3F)ncc2Cl)cc1,inactive
17,Cc1nc2nc(CNC(=O)OC(C)(C)C)nn2c(C)c1CCC(=O)NCc1ccccc1Cl,inactive
18,CC(=O)Nc1cc(-c2ccccc2)nn1Cc1cccc(Cl)c1,inactive
19,O=C(COc1ccc(Cl)cc1)Nc1ccc2nc(SCC(=O)N3CCCC3)sc2c1,inactive
20,CCc1ccc(Cn2c(CNS(=O)(=O)c3ccc(Cl)s3)nc3cccnc32)cc1,inactive

row,Compound,Potency
1,COc1ccc(Cn2c(CCC(=O)Nc3cc(C)cc(C)c3)nc3cccnc32)cc1,inactive
2,COc1ccccc1Oc1coc2cc(O)ccc2c1=O,inactive
3,Cc1cc(C)cc(NC(=O)CSc2oc(-c3cccs3)nc2S(=O)(=O)c2ccccc2)c1,inactive
4,CCOc1ccc(-c2cc(NC(=O)Nc3ccccc3Cl)c(C(=O)OC)s2)cc1,inactive
5,Cn1cc(S(=O)(=O)N2CCCC2)cc1C(=O)Nc1ccc(C(F)(F)F)cc1,inactive
6,O=C(O)c1cc(F)c(S(=O)(=O)N2CCN(S(=O)(=O)c3ccc4c(c3)OCCO4)CC2)cc1F,inactive
7,Cc1ccc2[nH]c(CSc3nnc(C)s3)cc(=O)c2c1,inactive
8,COC(=O)c1scc(-c2ccc(C)cc2)c1S(=O)(=O)Nc1cc(Cl)ccc1C,inactive
9,N#C/C(=C\c1ccc(-c2cc(Cl)ccc2Cl)o1)C(=O)Nc1ccccc1C(=O)O,12.2 µM (active)
10,CCOC(=O)c1ccc(N2C(=O)c3[nH]nc(-c4ccc(C)cc4)c3C2c2ccc(O)cc2)cc1 (stereo not given),inactive
11,CC(C)(O)C1CC[C@@]2(C)C3CCC4[C@@]5(C)CCCC(C)(C)C5C(O)C[C@]4(C)[C@]3(C)CC[C@@H]12 (stereo not given in full),inactive
12,COc1cc(O)c2c(c1)O[C@H](c1ccccc1)CC2=O,inactive
13,O=C(OCC#CCSc1nnc(-c2ccc3ccccc3c2)o1)c1ccsc1,inactive
14,Cc1cc(O)cc(O)c1C(=O)O,inactive
15,CN(C)C=O,inactive
16,O=C(O)c1sc2c(c1-c1nc3ccccc3s1)CCNC2,inactive
17,O=C(Nc1ccc(Br)cc1)c1cccc(C(=O)Nc2ccc(Br)cc2)c1,inactive
18,CCCCn1c(SCC(=O)Nc2ccc(F)cc2)nc2c(sc3ccccc32)c1=O,inactive
19,CO[C@H]1C[C@H](O[C@H]2[C@H](C)[C@@H](O[C@@H]3O[C@H](C)C[C@H](N(C)C)[C@H]3O)[C@@H](C)C[C@]3(CO3)C(=O)[C@H](C)[C@@H](O)[C@@H](C)[C@@H](C)OC(=O)[C@@H]2C)O[C@@H](C)[C@@H]1O,inactive
20,Cc1c(Cl)cccc1NC(=O)N1CCOc2ccccc21,inactive
